# In the library only some 27% were active in any assay of this set; here they are far more common.
# sEH inh: soluble epoxide hydrolase inhibitors, primary screen, biochemical, human sEH. Bifunctional epoxide hydrolase 2 (Homo sapiens), P34913. recombinant human sEH enzymatic activity assay. inhibition, % at 2 µM. hit rate 0.34% among 91,000; in the data active = inhibition above about 80%
# CYP2C19 activ: human CYP2C19 activators, primary screen, biochemical, luminescence; Cytochrome P450 2C19 (Homo sapiens), P33261; recombinant CYP2C19, luciferin-H EGE luminescence; hits give high values; 0 = fully inhibited enzyme, 1 = untreated enzyme; activation factor at 5 µM; 96,000 tested, under 10 active; AID 1025, 2008;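 active = activation factor of at least 2 at 5 µM in the primary screen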;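 also: 0 = wells with 2.5 mM tranylcypromine and 1 = vehicle-only wells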
# Target sequence (P33261 whole entry, looked up): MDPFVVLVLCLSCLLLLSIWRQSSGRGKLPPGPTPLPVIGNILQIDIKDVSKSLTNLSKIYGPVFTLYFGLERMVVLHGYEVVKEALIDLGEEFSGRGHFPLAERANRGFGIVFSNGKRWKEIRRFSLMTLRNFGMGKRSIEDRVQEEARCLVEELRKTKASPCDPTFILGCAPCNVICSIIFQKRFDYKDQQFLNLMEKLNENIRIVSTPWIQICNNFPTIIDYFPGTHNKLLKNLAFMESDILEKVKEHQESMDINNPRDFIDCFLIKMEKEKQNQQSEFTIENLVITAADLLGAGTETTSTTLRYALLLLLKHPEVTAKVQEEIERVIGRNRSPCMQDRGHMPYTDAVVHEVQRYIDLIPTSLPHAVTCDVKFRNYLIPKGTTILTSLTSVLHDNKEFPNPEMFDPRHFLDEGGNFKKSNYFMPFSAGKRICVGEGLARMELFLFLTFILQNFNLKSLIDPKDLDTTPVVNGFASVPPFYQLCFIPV
# CYP2C9 inh: blockers of cytochrome P450 2C9 activity – biochemical, luminescence, ADME assay, primary screen. inhibition, % at 5 µM. P11712. hit rate 20% among 96,000. CYP2C9 Supersomes, luciferin-H conversion;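 active = blocking of liver enzyme CYP2C9 beyond about 50% at 5 µM, limit read from the data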
# CYP2C9 activ: human CYP2C9 activators, primary screen, biochemical, luminescence. Cytochrome P450 2C9 (Homo sapiens), P11712. recombinant CYP2C9, luciferin-H conversion; hits give high values; factor 1 = untreated enzyme, 0 = blocked. activation factor at 5 µM. hit rate 1.4% among 96,000;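 active = activation factor of 2 or more for CYP2C9 at a 5 µM dose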;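 also: 0 = sulfaphenazole-blocked wells and 1 = vehicle-only wells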
# CYP2C19 inhib: blockers of cytochrome P450 2C19 activity – biochemical, luminescence, ADME assay, primary screen. CYP2C19 Supersomes, luciferin-H EGE luminescence, 30 min. inhibition, % at 5 µM. P33261. hit rate 21% among 96,000;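 active = CYP2C19 inhibition above a set limit at 5 µM in the primary screen, cut at about 50% in these data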;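 also: plate controls were negative control wells for no effect and 2.5 mM tranylcypromine positive control for full effect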
# sEH act: soluble epoxide hydrolase activators, primary screen, biochemical, human sEH | Bifunctional epoxide hydrolase 2 (Homo sapiens), P34913 | purified human sEH enzymatic activity, activator screen | activation, % at 2 µM | hit rate 0.04% among 91,000; in the data active = activation above about 37%
# An asterisk follows results filed as active; . = no result given.
SMILES,sEH inh,CYP2C19 activ,CYP2C9 inh,CYP2C9 activ,CYP2C19 inhib,sEH act
COc1ccc(OC)c(NC(=O)COC(=O)c2ccc(-n3cnnn3)cc2)c1,-4,0.4,21,0.8,63*,3
CCc1ccc(NC(=O)C2(c3ccccc3)CC2(Cl)Cl)cc1 (stereo not drawn),9,0.7,40,0.6,33,-8
CC(Oc1ccc(F)cc1)C(=O)Nc1ccc2ccccc2c1 (stereo not drawn),-6,1,23,0.8,4,6
COc1ccc(N(C(C)=O)S(=O)(=O)c2cc(OC)ccc2OC)cc1,-7,0.7,50*,0.5,28,10
COc1ccc(/C=N/Nc2nc(Nc3ccccc3)nc(N3CCCCC3)n2)cc1OC,0,0.3,19,0.8,71*,-1
COc1cccc(C(=O)N2CCN(c3ncccn3)CC2)c1,.,0.3,32,0.7,70*,.
Cc1onc(-c2ccccc2)c1C(=O)N/N=C(\N)COc1ccc(Cl)cc1,12,0.3,74*,0.3,69*,-12
O=C(CSc1nnc(CNc2ccc(F)cc2)o1)N1c2ccccc2Sc2ccccc21,4,0.6,53*,0.5,35,-6
CCOC(=O)C1CCN(C(=O)C2CCN(S(=O)(=O)c3cccc4cccnc34)CC2)CC1,-13,0.9,-129,2.3*,6,15
O=S(=O)(c1cc(Cl)ccc1Cl)N1CCN(Cc2ccc3c(c2)OCO3)CC1,-10,0.5,-15,1.1,50*,9
Cc1ccc2nc(NC(=O)Cc3cccs3)sc2c1,10,0.8,28,0.7,24,-10
Cc1sc2nc(C3CC3)nc(N3CCN(S(=O)(=O)c4ccc(F)cc4)CC3)c2c1C,-4,0.6,59*,0.4,37,2
CN(Cc1c(O)ccc2c1oc(=O)c1ccccc12)C1CCCCC1,.,0.5,26,0.7,50*,.
Cc1cc(C)n(CC(O)Cn2c3ccccc3c3ccccc32)c(=O)n1 (stereo not drawn),5,0.2,72*,0.3,84*,-6
N#CC(c1nc2ccccc2nc1N1CCCCC1)S(=O)(=O)c1ccc(Cl)cc1 (stereo not drawn),.,0.9,20,0.8,7,.
COc1ccc(C2C(C#N)=C(N)Oc3c2oc(CO)cc3=O)c(OC)c1OC (stereo not drawn),.,0.9,17,0.8,6,.
Cc1nc2sc(C(c3ccco3)N3CC(C)OC(C)C3)c(O)n2n1 (stereo not drawn),3,1,-14,1.1,3,-2
O=C(COCc1nc2ccccc2c(=O)[nH]1)NC1CCCC1,4,0.6,19,0.8,38,-4
Cc1ccc(N2C(=O)CSC2c2c(F)cccc2Cl)cc1 (stereo not drawn),2,0.1,58*,0.4,93*,-3
CC1CCN(C(=O)CCCOc2ccc(Cl)cc2)CC1,-4,.,.,.,.,6
CC(C)(C)c1nc(S(=O)(=O)c2ccc(Cl)cc2)c(N2CCOCC2)o1,4,0.9,0,1,13,-2
Cc1ccc(NCc2cccnc2)cc1,-13,0.5,38,0.6,54*,7
O=C1c2ccccc2-c2onc3ccc(NCCCn4ccnc4)c1c23,2,0.1,97*,0,92*,-3
CC(C)(C)NC(=O)CN(C(=O)CS(=O)CC(=O)Nc1ccc(F)cc1)c1ccc(Cl)cc1 (stereo not drawn),-6,1,45,0.5,2,5
COc1ccccc1C1C(C(=O)c2sc(C)nc2C)=C(O)C(=O)N1CCN1CCOCC1 (stereo not drawn),.,1,-8,1.1,-4,.
SMILES,sEH inh,CYP2C19 activ,CYP2C9 inh,CYP2C9 activ,CYP2C19 inhib,sEH act
CCOC(=O)c1ccc(N2C(=O)c3n[nH]c(C)c3C2c2ccc(OC)cc2OC)cc1 (stereo not drawn),1,.,.,.,.,-3
O=C(Nc1ccc2nc(-c3ccc4nc[nH]c4c3)[nH]c2c1)c1cccs1,9,0.7,61*,0.4,32,-6
CCCCOc1ccc(/C(O)=C2/C(=O)C(=O)N(CCCOC)C2c2ccncc2)cc1C (stereo not drawn),1,1,14,0.9,-1,-4
COC(=O)c1sc2ncccc2c1OCc1cccc(Cl)c1,-10,1,2,1,-2,9
COc1ccccc1OCCn1cc(C(=O)c2ccco2)c2ccccc21,-4,0.8,84*,0.2,25,3
COc1cccc(-n2cnc3scc(-c4cccs4)c3c2=O)c1,3,0.5,79*,0.2,49,0
Cc1nnc(SCC(=O)NC(=O)NCc2ccco2)n1Cc1ccccc1,-1,0.8,67*,0.3,16,4
CCc1ccccc1NC(=O)CN1C(=O)C2CCCN2c2ncc(Cl)cc21 (stereo not drawn),-6,0.4,54*,0.5,55*,8
CCOC(=O)N1CCN(C(=O)c2ccc(C)c(S(=O)(=O)Nc3ccccc3)c2)CC1,-11,1,43,0.6,3,11
COc1ccccc1C(=O)Nc1nc2ccc(S(C)(=O)=O)cc2s1,5,.,.,.,.,-3
COc1ccc(C(=O)c2oc3ccccc3c2NC(C)=O)cc1,-8,0.6,48,0.5,37,12
CC(CCc1ccccc1)NC(=O)c1cccnc1 (stereo not drawn),18,1,-14,1.1,4,-18
Cc1nc(N2CCN(c3ccccc3)CC2)nc2c1C(=O)CC(c1ccccc1)C2 (stereo not drawn),-11,0.6,83*,0.2,42,12
CC(=O)CC1(O)C(=O)N(CN2CCN(c3ccccc3)CC2)c2ccccc21 (stereo not drawn),-8,0.9,-6,1.1,13,5
CCCCN(C)C(=O)CS(=O)(=O)Cc1nc(-c2cccc(OC)c2)oc1C,-10,0.6,28,0.7,40,10
Cc1[nH]n(-c2ccc([N+](=O)[O-])cc2)c(=O)c1C=NCCN1CCN(C(=O)c2cccc(F)c2)CC1,-4,0.7,48,0.5,33,0
COc1cccc(C(=O)Nc2cc(C(F)(F)F)ccc2Cl)c1,10,0.7,-174,2.7*,32,-10
CC(C)(C)SCCNS(=O)(=O)c1ccc(F)cc1,7,0.9,40,0.6,14,-7
CN(C)C(=O)C12CCC(C)(c3nc4ccccc4nc31)C2(C)C (stereo not drawn),6,0.9,25,0.7,15,-1
CCCCC(CC)C(=O)Nc1ccccc1C#N (stereo not drawn),-5,0.5,43,0.6,53*,2
CC(=O)c1c(C)oc(C)c1CSCc1ccc(C(=O)O)o1,0,1,2,1,3,-2
CCOC(=O)c1c(C)n(C)c2ccc(OCC(O)CN3C(=O)c4ccccc4S3(=O)=O)cc12 (stereo not drawn),-5,0.6,73*,0.3,43,4
CN(Cc1cnn(C)c1)C(=O)C1CCCCC1C(=O)O (stereo not drawn),4,.,.,.,.,-1
O=C(NCc1cccnc1)C1CCCN(S(=O)(=O)c2ccc(Br)cc2)C1 (stereo not drawn),-15,0.4,46,0.5,63*,10
Cn1c(=O)c2nc(NCc3ccccc3)cnc2n(C)c1=O,-7,0.3,73*,0.3,74*,9
Cc1ccc(C)c(-n2c(Cc3cc(=O)[nH]c(=O)[nH]3)nnc2SC(C)C)c1,-2,1,2,1,-2,3
CCOC(=O)c1ccc(NC(=O)CC2Sc3ncnn3C2=O)cc1 (stereo not drawn),0,1,13,0.9,-4,1
COc1cc(C2Nn3c(nnc3-c3ccccc3OC)S2)ccc1O (stereo not drawn),11,.,.,.,.,-8
